# Several values for one entry are separate records, joined by “and”; a condition that tells them apart may be missing. Identical values can stand only once. About 83,000 compounds went through this panel and 20% of them were active in at least one assay; those are over-represented in the sample as a whole.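 48-hour exposure, single concentration, 96-well plates; percent growth endpoint where 0 means no net growth. Active: below 10.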 Some structures have more than one record in an assay (separate samples or runs), and their calls can disagree. Activity calls are given as the source filed them.
# How the values were obtained:
# Assay in all cases: NCI-60 one-dose screen, 48 h (100 = growth as untreated, 0 = no growth, -100 = all killed)
# Details in all cases: 10 µM unless noted
# NCI-H23 lung = test system: NCI-H23 lung
# NCI-H226 lung = test system: NCI-H226 lung
# NCI-H322M lung = test system: NCI-H322M lung
# HOP-62 NSCLC = test system: HOP-62 NSCLC
# NCI-H460 lung = test system: NCI-H460 lung
# HOP-92 NSCLC = test system: HOP-92 NSCLC
# NCI-H522 lung = test system: NCI-H522 lung
# A549/ATCC NSCLC = test system: A549/ATCC NSCLC
# 786-0 renal = test system: 786-0 renal
# COLO 205 colon = test system: COLO 205 colon
# DU-145 prostate = test system: DU-145 prostate
# K-562 leukemia = test system: K-562 leukemia
# MALME-3M melanoma = test system: MALME-3M melanoma
# MDA-MB-231 breast = test system: MDA-MB-231 breast
# RXF 393 renal = test system: RXF 393 renal
# SF-268 CNS = test system: SF-268 CNS
# SF-295 CNS = test system: SF-295 CNS
# SF-539 CNS = test system: SF-539 CNS
# UACC-257 melanoma = test system: UACC-257 melanoma
# M14 melanoma = test system: M14 melanoma
Compound,growth (NCI-H23 lung),growth (NCI-H226 lung),growth (NCI-H322M lung),growth (HOP-62 NSCLC),growth (NCI-H460 lung),growth (HOP-92 NSCLC),growth (NCI-H522 lung),growth (A549/ATCC NSCLC),growth (786-0 renal),growth (COLO 205 colon),growth (DU-145 prostate),growth (K-562 leukemia),growth (MALME-3M melanoma),growth (MDA-MB-231 breast),growth (RXF 393 renal),growth (SF-268 CNS),growth (SF-295 CNS),growth (SF-539 CNS),growth (UACC-257 melanoma),growth (M14 melanoma)
S=C(S)N1CCCC1,108% (inactive) and 102% (inactive),108% (inactive) and 111% (inactive),107% (inactive) and 97.7% (inactive),124% (inactive) and 100% (inactive),62.2% (inactive),91.9% (inactive) and 88% (inactive),8.09% (active) and -11.7% (active),70.6% (inactive) and 58.4% (inactive),103% (inactive) and 106% (inactive),60.7% (inactive) and 49.9% (inactive),105% (inactive) and 128% (inactive),39.6% (inactive) and 76.5% (inactive),96.1% (inactive) and 99.7% (inactive),92.3% (inactive) and 125% (inactive),112% (inactive) and 125% (inactive),97% (inactive) and 116% (inactive),112% (inactive) and 103% (inactive),110% (inactive) and 128% (inactive),96.5% (inactive) and 92.6% (inactive),93.8% (inactive) and 101% (inactive)
CC(CN=Cc1ccccc1O)N=Cc1ccccc1O (stereo unspecified),101% (inactive) and 102% (inactive),92.6% (inactive) and 91.4% (inactive),79.2% (inactive) and 113% (inactive),98.9% (inactive) and 104% (inactive),107% (inactive) and 100% (inactive),85.4% (inactive),75.7% (inactive) and 106% (inactive),107% (inactive) and 117% (inactive),104% (inactive) and 109% (inactive),98.5% (inactive),121% (inactive) and 105% (inactive),78.7% (inactive) and 88.2% (inactive),124% (inactive) and 110% (inactive),111% (inactive) and 104% (inactive),102% (inactive) and 91% (inactive),108% (inactive) and 91% (inactive),112% (inactive),94.9% (inactive) and 87.9% (inactive),87.7% (inactive) and 121% (inactive),106% (inactive) and 102% (inactive)
Cc1ccc(NCSc2ccc(Cl)cc2)cc1,80.7% (inactive) and 93.2% (inactive),63.5% (inactive) and 103% (inactive),94.8% (inactive) and 94.6% (inactive),112% (inactive) and 87.8% (inactive),82.7% (inactive) and 93.8% (inactive),63% (inactive),29% (inactive) and 47.1% (inactive),62% (inactive) and 63.7% (inactive),39.1% (inactive) and 53.7% (inactive),81.6% (inactive) and 93.1% (inactive),93.2% (inactive) and 95.4% (inactive),74.1% (inactive) and 80.2% (inactive),115% (inactive) and 92.6% (inactive),58.7% (inactive) and 59.7% (inactive),100% (inactive) and 111% (inactive),63.9% (inactive) and 57.2% (inactive),85.8% (inactive),65% (inactive) and 69.6% (inactive),70.7% (inactive) and 86.5% (inactive),76% (inactive) and 89% (inactive)
CC1=C(/C=C/C(C)=C/C=C/C(C)=C/C=N/NC(=S)NC(=S)N/N=C/C=C(C)/C=C/C=C(C)/C=C/C2=C(C)CCCC2(C)C)C(C)(C)CCC1,-27.2% (active) and -49.8% (active),-66.4% (active) and -86.6% (active),85.1% (inactive) and 63.8% (inactive),-7.59% (active),8.37% (active) and -6.69% (active),-0.81% (active) and -9.45% (active),-84.1% (active) and -88.9% (active),17.3% (inactive) and 3.05% (active),-41.4% (active) and -58.8% (active),-79.7% (active),45.4% (inactive) and 40.3% (inactive),1.87% (active) and -33.1% (active),-42.6% (active) and -41.6% (active),21.6% (inactive) and -34.1% (active),-98.2% (active),30.9% (inactive) and -13% (active),30.3% (inactive) and -7.18% (active),-82.5% (active) and -94.5% (active),12.7% (inactive) and -28.3% (active),-94.8% (active) and -97.5% (active)
CCN(CC)CCNc1cc(-c2cccc(OC(F)(F)F)c2)nc2ccc(N3CCCC3)cc12,65.9% (inactive) and -7.71% (active) and 34.2% (inactive),74.3% (inactive) and 47.8% (inactive) and 63.7% (inactive),29.2% (inactive) and 18.9% (inactive) and 58.3% (inactive),51.6% (inactive) and 3.4% (active) and 34.8% (inactive),27.2% (inactive) and 0.777% (active) and 11.8% (inactive),-83.3% (active) and -7.78% (active) and 20.8% (inactive),60.8% (inactive) and -30.5% (active) and 23% (inactive),55% (inactive) and 3.66% (active) and 29.9% (inactive),-59.9% (active) and 1.27% (active) and 21.2% (inactive),,60.6% (inactive) and 19% (inactive) and 45.4% (inactive),-23% (active) and -25.5% (active) and -21% (active),-50.9% (active) and -42.3% (active) and -14.1% (active),0.557% (active) and -6.72% (active) and -8.3% (active),16.3% (inactive) and -15.5% (active) and 34.2% (inactive),61.1% (inactive) and 18.8% (inactive) and 34.5% (inactive),72% (inactive) and -26.3% (active) and 35.1% (inactive),31.6% (inactive) and -38.2% (active) and 56.9% (inactive),62.5% (inactive) and -10.1% (active) and -0.682% (active),-85.8% (active) and -56.6% (active) and -63.5% (active)
O=C(O)C1(C(=O)O)CCC1.[NH2-].[NH2-].[Pt+2],104% (inactive) and 87.6% (inactive),99% (inactive) and 98.5% (inactive),99.9% (inactive) and 110% (inactive),98.2% (inactive) and 105% (inactive),116% (inactive) and 92.4% (inactive),70.1% (inactive),98.3% (inactive) and 76.1% (inactive),99.3% (inactive) and 97.5% (inactive),101% (inactive) and 98.7% (inactive),,127% (inactive) and 104% (inactive),65.9% (inactive),86.4% (inactive) and 94.2% (inactive),94.4% (inactive) and 8.97% (active),93.9% (inactive),118% (inactive) and 96.4% (inactive),103% (inactive) and 96.9% (inactive),100% (inactive) and 89% (inactive),102% (inactive) and 95.7% (inactive),99.2% (inactive) and 104% (inactive)
Oc1ccc(/C=C/c2ccccc2)cc1,73.2% (inactive) and 76.4% (inactive),104% (inactive) and 103% (inactive),77.6% (inactive) and 83.4% (inactive),109% (inactive) and 87.9% (inactive),73.4% (inactive) and 61.5% (inactive),95.7% (inactive),72.1% (inactive) and 29.2% (inactive),,32.8% (inactive) and 45.1% (inactive),104% (inactive) and 132% (inactive),50.9% (inactive) and 58.4% (inactive),64.7% (inactive) and 58.4% (inactive),97.9% (inactive) and 71.7% (inactive),57.4% (inactive) and 47.1% (inactive),75.9% (inactive) and 91% (inactive),53.7% (inactive) and 62.5% (inactive),82.8% (inactive) and 81% (inactive),79.6% (inactive) and 68.7% (inactive),100% (inactive) and 87.9% (inactive),
